Compound activity from PubChem BioAssay.
The entries come from a sample that favours hits as a whole.
ALOX12 inhib – qHTS Assay for Inhibitors of 12-hLO (12-human lipoxygenase); Polyunsaturated fatty acid lipoxygenase ALOX12 (Homo sapiens), P18054; purified 12-hLO, xylenol orange hydroperoxide absorbance; Potency, µM (highest dose often 57.1 µM), hits mostly inhibitors; 150,000 tested, 0.12% active; AID 1452, 2008; also: nearly all actives have a fitted effect of over 55% in size
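150 nM 12hLO, 25 mM Hepes pH 7.0 + 0.01% Triton X-100; cpd preinc 15 min RT; 40 uM arachidonic acid, 30 min RT; Fe-XO 30 min; A573/A405 ratio as read-out.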
ALOX15B inhib – qHTS Assay for Inhibitors of 15-hLO-2 (15-human lipoxygenase 2) | Polyunsaturated fatty acid lipoxygenase ALOX15B (Homo sapiens), O15296 | purified 15hLO-2, xylenol orange hydroperoxide absorbance | Potency, µM (series often up to 57.1 µM), actives largely listed as inhibitors | 110,000 tested, 0.56% active; also: nearly all actives have a fitted effect of over 60% in size
Target sequence (O15296 whole entry, looked up): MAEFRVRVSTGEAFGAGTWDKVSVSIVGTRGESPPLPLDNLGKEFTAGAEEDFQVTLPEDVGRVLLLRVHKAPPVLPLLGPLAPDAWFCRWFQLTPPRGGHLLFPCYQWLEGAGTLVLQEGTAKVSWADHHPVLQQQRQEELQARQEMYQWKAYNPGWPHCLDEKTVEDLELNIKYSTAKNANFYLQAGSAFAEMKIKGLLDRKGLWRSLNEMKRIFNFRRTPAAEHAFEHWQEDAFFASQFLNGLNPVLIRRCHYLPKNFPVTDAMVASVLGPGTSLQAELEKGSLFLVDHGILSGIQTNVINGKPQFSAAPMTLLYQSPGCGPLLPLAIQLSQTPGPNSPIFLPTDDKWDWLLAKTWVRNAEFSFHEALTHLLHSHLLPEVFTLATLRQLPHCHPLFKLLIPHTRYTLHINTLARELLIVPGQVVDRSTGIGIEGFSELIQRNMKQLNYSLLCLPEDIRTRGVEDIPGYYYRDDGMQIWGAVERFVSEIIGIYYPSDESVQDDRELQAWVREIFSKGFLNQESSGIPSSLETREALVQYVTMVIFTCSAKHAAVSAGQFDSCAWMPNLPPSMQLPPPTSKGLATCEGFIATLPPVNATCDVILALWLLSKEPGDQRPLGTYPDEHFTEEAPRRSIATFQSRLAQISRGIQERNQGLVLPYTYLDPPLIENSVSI
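Screening format was qHTS against 50 nM purified 15hLO-2 in Hepes pH 7.5 with detergent. Activity follows hydroperoxide formation from 45 uM arachidonic acid, measured as 573:405 nm absorbance ratio of the ferric-xylenol orange complex.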
Large screens that a line does not name were inactive; ! = not confirmed by another sample. Calls follow the shape of the dose curve; as a rule, active = well fitted curve in the direction sought with a large enough effect; inconclusive = small, poorly fitted or top-dose-only effect, or another doubt; inactive = no such curve, though single readings can be large; an effect the other way counts as inactive or inconclusive.

Nc1ccc(Cl)cc1N	none
COc1ccc2c3c1O[C@@H]1C(=O)CC[C@@]4(O)[C@@H](C2)N(CC2CC2)CC[C@]314	none
Nc1ccc([As](=O)(O)O)cc1	none (no result: ALOX15B inhib)
COc1ccc2c(c[n+](C)c3c4cc5c(cc4ccc23)OCO5)c1OC	ALOX12 inhib inconclusive, ALOX15B inhib 13µM
O[N+]1=CC=CCC1=S.On1ccccc1=S.[Zn]	ALOX15B inhib inconclusive
[Cd+2].[Cl-].[Cl-]	ALOX12 inhib 28µM (no result: ALOX15B inhib)
COC(=O)[C@]1(C)CC[C@@]2(C)CC[C@@]3(C)C4=CC=C5C(=CC(=O)C(O)=C5C)[C@@]4(C)CC[C@@]3(C)C2C1 (stereo partly drawn)	ALOX12 inhib inconclusive, ALOX15B inhib 4µM
O=c1c2ccccc2nc(N2CCCC2)n1-c1ccccc1	none
c1ccc(Nc2ccc(Nc3ccccc3)cc2)cc1	ALOX12 inhib 13µM, ALOX15B inhib 13µM
C[C@@H]1O[C@@H](O[C@H]2C[C@@H](O)[C@]3(CO)[C@@H]4[C@@H](O)C[C@]5(C)[C@H](C6=CC(=O)OC6)CC[C@@]5(O)[C@H]4CC[C@@]3(O)C2)[C@H](O)[C@H](O)[C@@H]1O	none
COC(=O)C(O)(c1ccc(NC(=S)NC(=O)c2ccccc2)cc1)C(F)(F)F (stereo not drawn)	ALOX12 inhib inconclusive, ALOX15B inhib 16µM
C=CCN1CC[C@]23c4c5ccc(O)c4O[C@@H]2/C(=N/NC(=O)c2ccccc2)CC[C@@]3(O)[C@H]1C5	none
Cc1c([C@@H](C)[C@H]2NC[C@H](C)C[C@@H]2O)ccc2c1C[C@@H]1[C@H]2CC=C2C[C@@H](O)CC[C@@]21C	none
[Cl-].[Cl-].[Hg+2]	ALOX12 inhib 5µM, ALOX15B inhib 0.79µM
CCCCC/C=C\C/C=C\C/C=C\C/C=C\CCCC(=O)NCC(=O)O	ALOX15B inhib 10µM!
NNc1nncn1N	none
C[C@@H]1O[C@@H](O[C@H]2C[C@@H](O)[C@]3(CO)[C@@H]4[C@@H](O)C[C@]5(C)[C@H]([C@@H]6COC(=O)C6)CC[C@@]5(O)[C@H]4CC[C@@]3(O)C2)[C@H](O)[C@H](O)[C@@H]1O	none
Cc1ccc(N2C(=O)CC(=O)NC2=O)cc1	none
O=[As](O)(O)c1ccc(Cc2ccc([As](=O)(O)O)cc2)cc1	ALOX15B inhib 3.2µM
COc1cc2c(cc1OC)[C@]13CC[N@+]4(C)CC5=CCO[C@H]6CC(=O)N2[C@@H]1[C@@H]6[C@@H]5C[C@]34O	none
COc1cc([C@@H](O)CN)ccc1O	none
CCCCC/C=C\C/C=C\C/C=C\C/C=C\CCCC(=O)NCCCC(=O)O	ALOX15B inhib inconclusive
O=Nc1ccc(Nc2ccccc2)cc1	ALOX15B inhib inconclusive
COC(=O)C(O)(c1ccc(NC(=O)Oc2ccccc2)cc1)C(F)(F)F (stereo not drawn)	none (no result: ALOX15B inhib)
C[C@@]12CC[C@H]3[C@@H](CC=C4C[C@H](OS(=O)(=O)O)CC[C@]43C)[C@H]1CCC2=O	none
O=C1C=CC(=O)C(Cl)=C1	ALOX12 inhib inconclusive, ALOX15B inhib 11µM
Clc1ccc(N2C[C@H]3CC[C@@H](C2)N3)nn1	none
O=C(O)/C=C\c1ccc[c]([Sb](=[O])([OH])[OH])c1	none
Cc1cc(Cl)ccc1O	none
O=c1c2ccccc2[se]n1-c1ccccc1	ALOX12 inhib 3.2µM, ALOX15B inhib 0.63µM
CCC(C)N1C(=O)/C(=C\c2ccc(N3CCCCCC3)cc2)C(=O)NC1=S (stereo not drawn)	none (no result: ALOX15B inhib)
CNC(C)C(O)c1ccccc1 (stereo not drawn)	none
Oc1ccc(Cl)cc1Sc1cc(Cl)ccc1O	ALOX15B inhib 16µM
COc1ccc2c(c1OC)CN1CCc3cc4c(cc3[C@H]1C2)OCO4	none
COc1ccc2c(c1O)-c1cccc3c1[C@H](C2)N(C)CC3	none
CCCN1CC[C@@H]2c3cc(O)ccc3CC[C@H]21	none
CC(C)(C)NC[C@H](O)c1ccccc1Cl	none
CN1C[C@@H](CS(=O)(=O)N(C)C)C[C@H]2c3cccc4c3c(cn4C)C[C@@H]21	none
Nc1cc(Cl)ccc1O	ALOX12 inhib 20µM
O=C1C=CC(=O)C=C1	none
Cc1ccc(-n2sc3ccccc3c2=O)cc1	ALOX12 inhib 7.9µM (no result: ALOX15B inhib)
CC(C)CN(CC(C)C)c1ccc(C=C2C(=O)NC(=S)NC2=O)cc1[N+](=O)[O-]	ALOX12 inhib inconclusive, ALOX15B inhib 10µM
CN[C@@H](C)[C@@H](O)c1ccccc1	ALOX12 inhib inconclusive, ALOX15B inhib 0.63µM
C[C@@H]1O[C@H]1P(=O)(O)O	ALOX12 inhib inconclusive
